Screening results from PubChem.
Most compounds without a hit are left out; they make up all but 3.9% or so of the library.
MazEF act: increases E. coli MazEF RNase cleavage of RNA. P0AE70. FAM/BHQ RNA-DNA oligo cleavage fluorescence, 5 h. activation, % at 20 µM. hit rate 0.32% among 350,000. AID 504720; in the data active = activation above about 50%
Bead autofluor: flagged as autofluorescent in microsphere protease counterscreen; compound autofluorescence counterscreen, microsphere flow cytometry; active compounds read high; fluorescence intensity (no concentration beside the values); hit rate 3.1% among 360,000; AID 624483; in the data active = fluorescence intensity above about 16000; inconclusive = no clear call, values can overlap the other calls
BoNT-F LC inh: BoNT F light chain protease inhibition; Multiplex microsphere protease cleavage assay, flow cytometry; AID 588497; hit rate 0.22% among 360,000; inhibition, % at 10 µM; in the data active = inhibition above about 35%, passing the limit was not always enough; inconclusive = no clear call, values can overlap the other calls
Anthrax LF prot: anthrax lethal factor protease inhibition | hit rate 0.12% among 360,000 | multiplex microsphere protease cleavage assay, LF | inhibition, % at 10 µM | P15917 | AID 588501
Target sequence (P15917 whole entry, looked up): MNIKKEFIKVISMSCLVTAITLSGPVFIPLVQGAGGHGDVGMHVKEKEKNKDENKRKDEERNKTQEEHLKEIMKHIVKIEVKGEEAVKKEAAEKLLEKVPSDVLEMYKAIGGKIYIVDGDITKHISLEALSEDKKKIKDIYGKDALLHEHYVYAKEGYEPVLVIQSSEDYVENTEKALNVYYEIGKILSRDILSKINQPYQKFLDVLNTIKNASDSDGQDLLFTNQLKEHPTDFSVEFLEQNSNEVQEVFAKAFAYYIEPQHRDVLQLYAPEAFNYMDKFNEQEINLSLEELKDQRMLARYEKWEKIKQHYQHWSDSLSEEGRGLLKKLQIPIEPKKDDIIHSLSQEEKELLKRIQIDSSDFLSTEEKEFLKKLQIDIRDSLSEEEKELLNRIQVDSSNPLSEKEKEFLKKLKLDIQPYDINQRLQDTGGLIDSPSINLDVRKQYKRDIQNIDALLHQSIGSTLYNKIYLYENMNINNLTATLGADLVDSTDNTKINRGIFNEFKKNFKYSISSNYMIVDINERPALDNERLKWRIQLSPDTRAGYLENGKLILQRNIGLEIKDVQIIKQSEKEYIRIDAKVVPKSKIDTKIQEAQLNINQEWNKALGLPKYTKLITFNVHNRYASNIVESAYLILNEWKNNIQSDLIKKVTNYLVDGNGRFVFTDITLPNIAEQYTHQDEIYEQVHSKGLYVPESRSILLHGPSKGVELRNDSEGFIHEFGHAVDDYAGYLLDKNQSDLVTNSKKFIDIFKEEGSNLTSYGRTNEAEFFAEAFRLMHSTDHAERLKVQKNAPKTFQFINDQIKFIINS
BoNT-A LC inh2: BoNT A light chain protease inhibition. multiplex microsphere protease substrate cleavage, flow cytometry. inhibition, % at 10 µM. hit rate 0.17% among 360,000
BH1578 lux ind: induces V. cholerae light production without autoinducers | activation, % at 18.7 µM | hit rate 0.16% among 350,000 | AID 588436 | V. cholerae BH1578 lux reporter, luminescence, 6 h; in the data active = activation mostly above about 9.7%, no sharp cut-off; inconclusive = no clear call, values can overlap the other calls; inactive = mostly below about 3.7%
Each line names hits and unclear results; the compound was inactive in the other large screens; ! = not active in a repeat. Cut-off read from the data, not from the text of the source, unless noted: active = inhibition above about 30%; inconclusive = no clear call, values can overlap the other calls; inactive = below that.

Cc1ccc(Oc2ccc(NC(=O)c3ccco3)cc2)cc1	Bead autofluor 16687
O=C(Nc1ccc(F)cc1F)c1ccc(-n2cccn2)nc1	none
CC(=O)OCc1cc(-c2nn(C)c(=O)c3ccccc23)ccc1C	none
O=C(CCN1C(=O)c2ccccc2C1=O)Nc1ccc(S(=O)(=O)N2CCOCC2)cc1	Bead autofluor 22292
CN(C)S(=O)(=O)N1CCN(S(=O)(=O)c2ccccc2)CC1	Bead autofluor 20194
CCC(C)CCN1C(Nc2ccccc2)=NC[C@@H]1C (some centres undefined)	none
O=C(NCCCN1CCCC1=O)NC1CCCCC1	none
COc1cccc(NC(=S)N2CCN(C/C=C/c3ccccc3)CC2)c1	Bead autofluor 22410
CCOC(=O)CSc1ncc(OC)c(Sc2ccc(OC)cc2)n1	Bead autofluor 20771
COc1cnc(-c2ccccn2)nc1Sc1ccc(Cl)cc1	Bead autofluor 21806, BoNT-A LC inh2 inconclusive
Oc1ccc(/C=N/NC(=S)Nc2cccnc2)c(O)c1O	MazEF act 60
COc1cccc(-n2nnnc2SCC(=O)Nc2ccccc2OC)c1	BoNT-F LC inh inconclusive
CN(C)CCNc1ncnc2c1ncn2[C@H]1CN(Cc2ccncc2)C[C@@H](CO)O1	none (no result: MazEF act)
COc1ccccc1NC(=O)c1oc2ccccc2c1NC(=O)c1cc(OC)c(OC)c(OC)c1	none
CCOC(=O)c1[nH]c(C)c(C(=O)OCC(=O)NC(=O)NC(C)(C)C)c1C	Bead autofluor 20160
COc1ccc2[nH]c(=O)c(C(c3nnnn3C3CCCC3)N(C)C3CCCCC3)cc2c1 (centres undefined)	Bead autofluor 24246, BoNT-A LC inh2 inconclusive
CC1(C)CC(=O)c2c(oc3cc(O)c(O)cc23)C1	Bead autofluor 17024
CCOC(=O)C1CCCN(C(=O)c2ccc(OCC)cc2)C1 (centres undefined)	Bead autofluor 24552
COc1ccc(C)cc1NC(=O)c1cc(S(=O)(=O)N2CCOCC2)cn1C	none
O=[N+]([O-])c1nn(-c2ccc(Cl)cc2)n(O)c1=NCc1cccnc1	none
N#CC1=C(N)Oc2c(ccc3ccccc23)C1c1cccs1 (centres undefined)	MazEF act 59 (no result: Bead autofluor, BoNT-F LC inh, Anthrax LF prot, BoNT-A LC inh2, BH1578 lux ind)
COc1ccc(-c2noc(CCCC(=O)Nc3ccc(C(N)=O)cc3)n2)cc1	Bead autofluor 22075
O=C1c2ccccc2C(=O)N1CCCCN(C(=O)c1cc([N+](=O)[O-])ccc1Cl)c1ccc(Cl)cc1	none
CCOC(=O)C1=CNS(=O)(=O)NC1c1ccc(C(F)(F)F)cc1 (centres undefined)	none
Cn1c(SCCOc2ccccc2Cl)nnc1-c1cccs1	Bead autofluor 22281
CN(C)c1ccnc(SCc2ccccc2Cl)c1C#N	Bead autofluor 22367
N#Cc1c(-c2ccc(F)cc2)nc2n(c1=O)CCS2	Bead autofluor 22077
COc1ccc(-n2cnc3scc(-c4ccccc4)c3c2=O)cc1	none
COc1ccccc1CC(=O)Nc1ccc(-c2noc(COc3ccc(Cl)c(C)c3)n2)cc1	Bead autofluor 21393, BoNT-A LC inh2 inconclusive
Cn1c(SCc2ccc(C#N)cc2)nnc1-c1cccc(Cl)c1	Bead autofluor 16948
O=C1NCN(C2CCCCC2)CN1	none
O=C(CSc1ccccn1)N1CCN(c2ccc(Cl)cc2)CC1	Bead autofluor 21847, BoNT-A LC inh2 inconclusive
Brc1cc(Br)c2nc(-c3ccc(N4CCOCC4)cc3)ccc2c1	Bead autofluor 19443, BoNT-A LC inh2 inconclusive
Nc1c(C(=O)Nc2ccc(S(=O)(=O)N3CCCC3)cc2)sc2nc3ccc(OC(F)(F)F)cc3cc12	MazEF act 402
CCN(CC)S(=O)(=O)c1ccc2c(c1)nc(SCn1nnc3ccccc3c1=O)n2CC	Bead autofluor 23084
CC(=O)NC(Cc1ccc(F)cc1)C(=O)N1CCN(C(=O)NCc2ccccc2)CC1 (centres undefined)	Bead autofluor 20125
COC(=O)c1ccc(NC(=O)c2cc[n+](Cc3ccccc3)cc2)cc1	none
O=c1[nH]c(=O)c2[nH]c(=S)[nH]c2[nH]1	none (no result: BH1578 lux ind)
O=C(Cc1coc2ccc3ccccc3c12)Nc1nccs1	none (no result: BH1578 lux ind)
O=C(COC(=O)CCN1C(=O)C2CC=CCC2C1=O)Nc1ccc(Cl)cc1F (centres undefined)	none
O=C(Nc1ccncc1)Nc1ccc(F)cc1F	Bead autofluor 23331
CCn1nc([N+](=O)[O-])c(C(C#N)c2nc3cc(C(F)(F)F)ccc3s2)c(Cl)c1=O (centres undefined)	Bead autofluor 22515
O=C(c1cc(-c2ccccc2)on1)N1CCN(c2ccccc2)CC1	none
Cc1cccc(C)c1NC(=S)NCCSc1ccc(Cl)cc1	none
CCCCOC(=O)Nc1nnc(Cc2ccc(Cl)cc2)s1	none
O=C(O)c1ccccc1OCCN1CCCC1=O	none
N#CCCn1cc(C=O)c(-c2cccs2)n1	none
CC(NC(=O)C(Cc1ccccc1)NC(=O)c1ccccc1)C(=O)O (centres undefined)	Bead autofluor 22982, BoNT-A LC inh2 inconclusive
COc1ccc(NC(=O)C2Cc3c(-c4ccc5c(c4)OCO5)ccnc3O2)cc1 (centres undefined)	none (no result: MazEF act)
Cc1ccc(OCc2nnc(SCC(=O)Nc3cc(C)on3)n2C)cc1	Bead autofluor 21396
CSc1c(C#N)c(N)c(C#N)c2c1COC(C)(C)C2	Bead autofluor 21535
CC(=O)Nc1ccc(NC(=O)CSc2nccn2Cc2ccccc2)cc1	Bead autofluor 20023
Cn1nc(-c2ccccc2)nc1-c1ccccc1	none
Cn1c(=O)n(CC(=O)Nc2cccnc2)c2ccccc21	none
O=C(Nc1nncs1)c1cccc(S(=O)(=O)N2CCCC2)c1	none
CCOc1ccc(C2c3[nH]c4ccccc4c3CCN2C(=O)Cn2cncn2)cc1 (centres undefined)	none
COc1cc(C(=O)N(Cc2ccco2)Cc2cc3ccccc3[nH]c2=O)cc(OC)c1OC	Bead autofluor 23180, BoNT-A LC inh2 inconclusive
Cn1nc(-c2ccc(N3CCCCC3)c(NC(=O)c3ccco3)c2)c2ccccc2c1=O	Bead autofluor 23305, BoNT-A LC inh2 inconclusive
COc1ccc2nc(SCC(=O)/C(C#N)=C(\C)N)[nH]c2c1	none
CC(C)C(c1nnnn1C(C)(C)C)N1CCC(Cc2ccccc2)CC1 (centres undefined)	Bead autofluor 18261, BoNT-F LC inh inconclusive, Anthrax LF prot inconclusive, BoNT-A LC inh2 inconclusive
CCCCCC(=O)Nc1c(-c2cccs2)c(=O)c2ccccc2n1C	Bead autofluor 16847
COc1cccc2c1OC[C@@H](CO)[C@H]2N(C)C(=O)Nc1ccc(Cl)cc1	Bead autofluor 21011
COc1ccc(N2CCN(C(=O)C3CCN(S(=O)(=O)c4ccc5c(c4)oc(=O)n5C)CC3)CC2)cc1	none
